About 83,000 compounds went through this panel and 20% of them were active in at least one assay; those are over-represented in the sample as a whole.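 48-hour exposure, single concentration, 96-well plates; percent growth endpoint where 0 means no net growth. Active: below 10.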 Values without a mark were called inactive. The source made the active and inactive calls.

This passage reports growth results from PubChem BioAssay (NCI).

The test system of one experiment is CAKI-1 renal. The experiment can be described thus: NCI-60 one-dose screen, 48 h (100 = growth as untreated, 0 = no growth, -100 = all killed). To be noted: 10 µM.
For `O=C(Nc1ccc(Oc2ncnc3scc(Nc4n[nH]c(=S)s4)c23)cc1)C1(C(=O)Nc2cccc(C(F)(F)F)c2)CC1`, the growth is 81.6%.
Same read-out and setting: then `O=C1NC(=S)S/C1=C\c1cn(-c2ccccc2)nc1-c1ccc([N+](=O)[O-])cc1`, with 14.5%; and `O=C(CSc1nc2ccccc2c(=O)n1-c1ccc(Cl)cc1)Nc1ccc(-c2nc3ccc([N+](=O)[O-])cc3[nH]2)cc1`, with 40.8%.

Another experiment concerns A498 renal. Described as above. The conditions noted are these: 10 µM.
On to `COc1ccc(C2c3sc4ccc(C)cc4c3Oc3nc(N)nc(N)c32)cc1` (stereo not drawn), for which the growth is 113%.
As to `Cc1cc(N=C2NC(=O)S/C2=C\c2ccc(F)cc2)n[nH]1`, the growth is 64%.
Same read-out and setting: as for `Cn1cc(-c2nnc(N)nc2-c2c[nH]c3ccccc23)c2cc(Br)cnc21`, the figure is 81.9%; as for `O=C(CC(=O)Nc1ccc(Oc2ncnc3scc(Nc4n[nH]c(=S)s4)c23)cc1)Nc1ccc(Cl)cc1`, 108%.
Still for that read-out and setting: then `O=C1NC2C=CC=CC2/C1=C1/SC(=S)N(C2CC(=O)N(c3ccc(Br)cc3)C2=O)C1=O` (stereo not drawn), with 129%; and `CC1(C)CC(=O)C2=C(C1)N(Cc1ccc(C(=O)O)cc1)C1=C(C(=O)CC(C)(C)C1)C2c1ccc(Cl)cc1`, with 95.8%.
Still for that read-out and setting: as for `Cc1ccc2c(c1)C(=O)/C(=C/c1ccc([N+](=O)[O-])cc1)S2`, the figure is 114%; as for `O=C(Nc1ccc(OCc2ccc(Cl)cc2)cc1)Nc1ccc(Cl)c(C(F)(F)F)c1`, -12.4% (active); as for `Cn1cc(-c2nc(N)nnc2-c2c[nH]c3ccccc23)c2cc(Br)cnc21`, 96.3%.
Consider `O=C(CSc1nc2ccccc2c(=O)n1-c1ccc(Cl)cc1)Nc1ccc(-c2nc3ccccc3[nH]2)cc1`, for which the growth is 109%.
